ELG1 DNA repair – ELG1-dependent DNA repair inhibition. HEK293T ELG1-luciferase reporter, luminescence, 16 h; DNA damage induced by 5-fluorouridine. Potency, µM (top dose mostly 46.1 µM), without a hit: at the highest dose activity change, negative = inhibition, most hits filed as inhibitors. actives 2.3% (n = 330,000). AID 504467; note: % is set by controls: 0 for no effect and ±100 for the full control effect; nearly all actives have a fitted effect of over 55% in size
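Overnight (16 hr) co-exposure of 2,000 cells/well to 5-fluorouridine and compound at 37 °C preceded detection. Luciferase was quantified via ONE-Glo luminescence; loss of signal denotes inhibition.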
FLuc counter – counter-screen for miR-21 project: firefly luciferase inhibitors or activators | actives 6.9% (n = 360,000) | Potency, µM (doses to about 57.5 µM), without a hit: top-dose activity change, negative = inhibition, most hits filed as inhibitors | purified FLuc, Km substrates, luminescence inhibition;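 note: plate controls were vehicle for no effect and reference inhibitor for full effect; nearly all actives have a fitted effect of over 55% in size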
Target sequence (P08659 whole entry, looked up): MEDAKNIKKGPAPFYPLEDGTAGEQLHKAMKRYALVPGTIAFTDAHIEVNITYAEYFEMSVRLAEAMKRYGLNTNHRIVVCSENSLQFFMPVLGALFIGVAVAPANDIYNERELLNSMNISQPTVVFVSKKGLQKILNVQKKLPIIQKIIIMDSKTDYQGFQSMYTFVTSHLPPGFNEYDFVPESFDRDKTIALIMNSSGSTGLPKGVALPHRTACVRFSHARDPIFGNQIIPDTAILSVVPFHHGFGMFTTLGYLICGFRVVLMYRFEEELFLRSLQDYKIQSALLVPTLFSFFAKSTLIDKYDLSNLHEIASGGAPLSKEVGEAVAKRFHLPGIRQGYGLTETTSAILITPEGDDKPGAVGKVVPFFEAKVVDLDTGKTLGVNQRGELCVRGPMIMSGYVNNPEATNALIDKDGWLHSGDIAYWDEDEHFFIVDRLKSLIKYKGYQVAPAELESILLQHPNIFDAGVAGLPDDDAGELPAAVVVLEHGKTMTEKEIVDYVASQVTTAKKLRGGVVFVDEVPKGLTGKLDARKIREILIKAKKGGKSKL
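Biochemical qHTS of compounds, final roughly 60 µM downward over six points, against 10 nM purified firefly luciferase using Km concentrations of substrates (10 uM D-luciferin, 10 uM ATP) in Tris acetate pH 7.5 buffer; luminescence output.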
Rab9 prom act – activates the Rab9 promoter | Huh7 Rab9 promoter-luciferase reporter, luminescence, 24 h | Potency, µM (doses to about 9.22 µM), inactives show top-dose activation, negative = inhibition, actives largely listed as activators | actives 2.8% (n = 320,000); note: % of control where 0% means no effect; nearly all actives have a fitted effect of over 60% in size
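Luminescence read-out: Huh7 cells stably expressing Rab9-luciferase, treated 24 h with compound at 37 °C, then lysed with luciferase reagent for 10 min at ambient before reading.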
ELG1 genotoxic – inducers of genotoxicity in HEK293T ELG1-luciferase cells. HEK293T ELG1-luciferase reporter, luminescence, 16 h. Potency, µM (titrated, usually from 46 µM), for the others: top-dose activity change, positive = activation, most hits filed as activators. actives 1.3% (n = 330,000). AID 504466; note: % of control where 0% means no effect; nearly all actives have a fitted effect of over 60% in size
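Genotoxic stress is detected as increased luminescence from luciferase-tagged ELG1 in HEK293T cells, measured with ONE-Glo after a 16 hr treatment at 37 °C.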
SMN2 splice up – enhancers of SMN2 splice variant expression. HEK293 SMN2-luciferase splicing reporter, luminescence, 30-36 h. Potency, µM (highest dose often 46.1 µM), for the others: top-dose activity change, positive = activation, hits mostly activators. actives 2.8% (n = 210,000). AID 1458; note: % of control where 0% means no effect; nearly all actives have a fitted effect of over 55% in size
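HEK293 cells carry an SMN2 minigene-luciferase reporter in which exon 7 inclusion puts luciferase in frame. Cells were seeded at 2000 cells/well, attached for 10-12 hours, then exposed to compounds for 30-36 hours at 37C before ONE-Glo luminescence.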
NPC1 prom act – activates the NPC1 promoter. actives 2.4% (n = 320,000). Potency, µM (series often up to 9.22 µM), for the others: at the highest dose activation, hits mostly activators. Huh7 NPC1 promoter luciferase reporter, 24 h. AID 485313; note: % of control where 0% means no effect; nearly all actives have a fitted effect of over 60% in size
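Luciferase expression driven by the NPC1 promoter was measured in stably transfected Huh7 cells after a 24 h compound incubation, using a luciferase reagent and a luminescence read.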
* marks the source's active call; other numbers are inactive results; ? = inconclusive; · = not tested or not shown; [ ] = remark or other dose. Hits are enriched below; roughly 9.3% of the tested compounds scored in any of these assays. Calls come from the whole dose curve; as a rule, active = well fitted curve in the direction sought with a large enough effect; inconclusive = small, poorly fitted or top-dose-only effect, or another doubt; inactive = no such curve, though single readings can be large; an effect the other way counts as inactive or inconclusive. Potency is the fitted concentration of half-maximal effect.

SMILES | ELG1 DNA repair | FLuc counter | Rab9 prom act | ELG1 genotoxic | SMN2 splice up | NPC1 prom act
O=c1c2ccccc2sn1-c1nccs1 | 1% | 8.5µM* | -1% | -3% | 6% | 1%
Cc1cc(NC(=O)c2c(F)cccc2F)n(-c2nc3ccccc3[nH]2)n1 | ? | -6% | -1% | -4% | -4% | -1%
CCCc1ccc(-c2ccc(C(=O)Oc3ccc(OCC)cc3)cc2)nc1 | · | -19% | · | · | 4% | ·
O=C(COc1coc(CN2CCc3ccccc3C2)cc1=O)Nc1ccc([N+](=O)[O-])cc1 | ? | 4% | -15% | 1% | · | 0%
CCCCOc1ccc(C(=O)Nc2nc3c(s2)CC(C)CC3)cc1 (centres undefined) | · | -13% | · | · | · | ·
O=C1NC(=O)C(c2ccccc2)(c2ccc(O)cc2)N1 (centres undefined) | -4% | -1% | -4% | 6% | · | 0%
Cc1cnc(C(=O)Nc2ccc(C(=O)N(C)C3CCCCC3)cc2)cn1 | 12% | 1% | 6% | 1% | -9% | 0%
Cc1ccc(S(=O)(=O)N2CCN(C(=O)CN3CCCCC3)C2)cc1 | 4% | 7% | 3% | 0% | 2% | -2%
CC(C)CCOc1ccc(C2N=C(N)Nc3nc4ccccc4n32)cc1 (centres undefined) | · | -4% | · | · | 2% | ·
Cc1cc(Cl)ccc1NC(=O)CCN1C(=O)C2CCCCC2C1=O (centres undefined) | -2% | -1% | -2% | 0% | · | 1%
O=C(Nc1nc2c(s1)CCCC2)c1cccs1 | ? | 1.1µM* | 0.71µM* | ? | 3.2µM* | 2.8µM*
O=c1c2ccccc2nc2n1CCc1c-2[nH]c2ccccc12 | ? | 0.95µM* | 2.9µM* | 3.3µM* | 7.9µM* | 2.9µM*
COc1cccc(/C=N/Nc2ccc([N+](=O)[O-])cn2)c1O | ? | 0.76µM* | -25% | 2.6µM* | · | -23%
N#Cc1ccc(CSc2nnc(-c3ccccn3)n2-c2ccccc2)cc1 | -25% | 8% | -4% | -1% | -30% | -1%
COc1ccc(C)c2sc(=NC(=O)c3ccccc3)n(C)c12 | ? | 2.1µM* | 2.8µM* | 6.5µM* | 11µM* | ?
CCN(CCCNC(=O)CNC(=O)Cn1cnc2ccccc2c1=O)c1cccc(C)c1 | -1% | -1% | 0% | 6% | 25% | -4%
CC(C)Oc1ccc(C2CC(=O)N(c3cccc(/C=C/C(=O)O)c3)C2=O)cc1 (centres undefined) | 4% | 24µM* | -4% | 0% | · | 0%
O=C(C1CCCCC1)N1CC(=O)N2CCc3ccccc3C2C1 (centres undefined) | -2% | 1% | -4%[46.1 µM] | 4% | -35% | -7%[46.1 µM]
Cc1ccc(-n2cnc3scc(-c4cccs4)c3c2=O)cc1 | ? | 1% | -6% | -2% | -44% | -3%
COC(=O)c1ccc(CSc2nnc(Nc3ccc(OC)cc3)s2)o1 | -1% | ? | -2% | 2% | -1% | 2%
COc1cc2ccccc2cc1C(=O)Nc1ccc(C)cc1 | ? | 3µM* | 3% | ? | · | 18%
O=C(NNc1c2ccccc2nc2ccccc12)c1cccc(O)c1 | 15µM* | 24µM* | -1% | -7% | -34% | 0%
COc1ccc(-c2cn3cccnc3n2)cc1F | ? | 8.5µM* | ? | ? | 16µM* | ?
COc1ccc(CN(C)C(=O)C(Cc2ccccc2)NC(=O)c2ccccc2)cc1F (centres undefined) | 15µM* | 2% | -4% | -13% | · | -2%
Cc1ccc(N=Cc2c(O)n(-c3nccs3)c(=O)c3ccccc23)cc1 | 18µM* | ? | -5% | -1% | -12% | 2%
SMILES | ELG1 DNA repair | FLuc counter | Rab9 prom act | ELG1 genotoxic | SMN2 splice up | NPC1 prom act
COc1ccc(-c2csc(N3CCC(c4ccccc4)C3)n2)cc1 (centres undefined) | ? | 4.3µM* | ? | 12% | -23% | ?
CCc1c(C)nc2ncnn2c1N1CCC(C(=O)N2CCN(c3ccc(F)cc3)CC2)CC1 | 23µM* | 8% | 1% | -18% | -72% | -2%
O=C(Nc1ccc(-c2ccc3nncn3n2)cc1)C1CCCC1 | ? | 19µM* | 14% | -3% | ? | 7%
COc1ccccc1C(=O)NNC(=O)c1ccccc1Br | ? | ? | 19% | 9% | · | 8%
COc1ccccc1-n1cnc2sc(-c3ccccc3)cc2c1=O | ? | 11µM* | 2.8µM* | 5% | -20% | ?
CCC(NC(=O)c1ccccc1NC(=O)c1ccc(C)cc1)C(=O)O (centres undefined) | ? | 13µM* | 20% | ? | 2% | 10%
CCc1cccc(NC(=O)c2coc(=O)c3ccccc23)c1 | · | 11µM* | · | · | 12% | ·
CCOC(=O)c1ccccc1NC(=O)CCNC(=O)Cn1cnc2ccccc2c1=O | 0% | 1% | -6% | -2% | 1% | 1%
Cc1ccc(-c2cc(-c3ccccc3[N+](=O)[O-])[nH]n2)c(O)c1 | ? | ? | 3.5µM* | ? | 18µM* | ?
O=[N+]([O-])c1cccc(-c2noc(-c3ccco3)n2)c1 | ? | 9.5µM* | 2.5µM* | ? | · | 3.5µM*
Cc1nn(-c2nc3ccccc3s2)c(C)c1Oc1ccccc1O | ? | 2.4µM* | 3.2µM* | ? | ? | 3.5µM*
CN(CCc1ccccn1)C(=O)c1ccc(OC(F)(F)F)cc1 | 23% | -6% | 7% | 6% | 0% | 6%
COCC(=O)Nc1ccc(-c2cn3cccnc3n2)cc1 | ? | ? | 21% | 15% | -11% | 1%
Cc1ccc2nc(-c3ccc(NC(=O)COC(=O)c4ccco4)cc3)sc2c1 | ? | 11µM* | 0.32µM* | 2.9µM* | 2.2µM* | 0.45µM*
O=C(COc1ccccc1[N+](=O)[O-])Nc1cccc(S(=O)(=O)N2CCCC2)c1 | 16µM* | · | · | -3% | · | ·
CSc1cccc(NC(=O)COc2ccccc2C)c1 | 17% | 15µM* | 3% | 5% | 16% | -1%
Cc1ccc(Cn2cc(CCC(=O)NCC(C)c3ccccc3)c3ccccc32)cc1 (centres undefined) | · | -11% | · | · | · | ·
O=C(C[n+]1ccccc1)Nc1c(Cl)cc(Cl)cc1Cl | 17% | ? | ? | 3% | · | 6%

Screens (PubChem BioAssay)
